Results reported in PubChem BioAssay (NCATS).
Records with an inconclusive call do not appear. Values without a mark were called inactive. Activity calls are given as the source filed them. Calls come from the whole dose curve; as a rule, active = well fitted cell-killing curve with a large enough effect; inconclusive = small, poorly fitted or top-dose-only effect; inactive = flat fitted curve, though single readings scatter.

Assay: NCATS anti-infectives library activity on HEK293 viability as a counter-qHTS vs the C. elegans viability qHTS (AID 1745854)
Conditions: HEK293 viability counter-screen; series mostly up to 41.8 µM
Description: Assay Development and Screening Technology Laboratory (ADST)
National Center for Advancing Translational Sciences (NCATS), Rockville, MD
National Institute of Health (NIH), Bethesda, Maryland
Caenorhabditis elegans has helped elucidate the evolutionarily conserved genetics underlying pathways and cellular processes implicated in human disease and may be ideally positioned to reveal novel pharmacological properties of exiting drugs. The organism's short life cycle and microscopic size is applicable to the technical requirements of high-throughput screening. Here a quantitative high-throughput screening (qHTS)-based forward chemical biology platform has been developed using C. elegans. 384-well microtiter plate laser scanning cytometry was used in the rapid detection and quantification of the fluorescent protein-encoded phenotype to score worm viability. In a proof-of-concept study, the pharmacological qHTS profile obtained from a library of 643 anti-infective compounds.
1. Inglese, J., Auld, D. S., Jadhav, A., Johnson, R. L., Simeonov, A., Yasgar, A., Zheng, W., and Austin, C. P. (2006) Quantitative high-throughput screening: A titration-based approach that efficiently identifies biological activities in large chemical libraries, P Natl Acad Sci USA 103, 11473-11478.
2. Auld, D. S., Johnson, R. L., Zhang, Y. Q., Veith, H., Jadhav, A., Yasgar, A., Simeonov, A., Zheng, W., Martinez, E. D., Westwick, J. K., Austin, C. P., and Inglese, J. (2006) Fluorescent protein-based cellular assays analyzed by laser-scanning microplate cytometry in 1536-well plate format, Method Enzymol 414, 566-589.
3. Zuck, P., Lao, Z., Skwish, S., Glickman, J. F., Yang, K., Burbaum, J., and Inglese, J. (1999) Ligand-receptor binding measured by laser-scanning imaging, Proc Natl Acad Sci U S A 96, 11122-11127.
PROTOCOL TABLE (as described by Inglese J, Shamu CE and Guy RK. 2007)
SEQUENCE No. (e.g., 1, 2, 3, etc.); […] (e.g., C. elegans, Compounds, Incubation, Read, etc.); VALUE and DESCRIPTION.
1. Compounds. Library compounds and digitonin control added at 25 nL per well to 7 assay ready 1536-well Greiner white/solid bottom high base, TC plates and two DMSO control plates, transferred by Echo acoustic dispenser.
2. Cells. Seed 1500 HEK293 per well in 6 uL into assay ready Greiner 1536-well plates.
3. Incubation. Incubate plated cells with compounds at 37C in 5% CO2, 95% RH for 24 hr.
4. Reagent. Add 4 uL of CellTiter-Glo reagent from Promega per well of Greiner 1536-well plates with BioRAPTR FRD.
5. Incubation. Incubate treated cells at room temperature for 10 min., protect from light.
6. Detector. CellTiter-Glo luminescence measured using CCD-based camera (Viewlux) with settings as follows: Exposure, 1 sec; Gain, High; Speed, Slow; Binning, 2X.
NOTES (numbers refer to Sequence numbers above; values are from representative experiments)
1. NIH Anti-Infectives library pre-dispensed into 7 assay ready 1536-well Greiner white/solid bottom high base, TC plates with Echo 555 acoustic dispenser. Most compounds dispensed at 10 mM high concentration and plated in 7-pt 1:5 inter-plate titration at 25 nl / well for a final assay concentration range of 41.7 uM - 2.7 nM. Two 1536-well Greiner assay plates of DMSO plated as screening controls to be read at the beginning and the end of the screen. Controls included DMSO vehicle control added at 25 nl/well to each well of column 1 and […] (83.3 uM final assay concentration), and Digitonin titrated 1:2 at 25 nl/ well to column 4 in duplicate for a final assay concentration range of 83.3 uM - 2.5 nM.
2. HEK293 cells grown for 48 hr in one T175 culture flask in DMEM high glucose media supplemented with 10% FBS and 1% Pen/Strep antibiotic. Cells trypsinized and diluted in 10 ml supplemented media, strained through 40 µm cell strainer, and diluted to a total volume of 40 ml with supplemented media. […]
% is set by controls: 0 for no effect and ±100 for the full control effect.

Structure (SMILES)	outcome	activity change, negative = cytotoxicity
O=C(Nc1ccccc1)OCC(CN1CCCCC1)OC(=O)Nc1ccccc1 (stereo not drawn)	inactive	
CCN(CC)CCNc1ccc(CO)c2sc3ccccc3c(=O)c12	inactive	
CCCN(CCC)S(=O)(=O)c1ccc(C(=O)O)cc1	inactive	
COc1cc(C(=O)NCc2ccc(OCCN(C)C)cc2)cc(OC)c1OC	inactive	
O=C(O)P(=O)(O)O	inactive	
O=C(O)CCc1nc2ccccc2[nH]1	inactive	
CC(C)Nc1cccnc1N1CCN(C(=O)c2cc3cc(NS(C)(=O)=O)ccc3[nH]2)CC1	inactive	
OC[C@H]1O[C@@H](Oc2ccc(O)cc2)[C@H](O)[C@@H](O)[C@@H]1O	inactive	
C=C[C@H]1CN2CC[C@H]1C[C@@H]2[C@@H](O)c1ccnc2ccc(OC)cc12	inactive	
C[C@H]1[C@H]2CC[C@H]3[C@@H]4CC=C5C[C@@H](N(C)C)CC[C@]5(C)[C@H]4CC[C@]23CN1C		-25.4% [at 8.35 µM]
CCCCCCCCCCC[C@@H](C[C@@H]1OC(=O)[C@H]1CCCCCC)OC(=O)[C@H](CC(C)C)NC=O	inactive	
O=C1C(=O)c2ccccc2C(O)=C1C1CCC(c2ccc(Cl)cc2)CC1 (stereo not drawn)	inactive	
CC(=O)O[C@]1(C(C)=O)CC[C@H]2[C@@H]3C=C(C)C4=CC(=O)CC[C@]4(C)[C@H]3CC[C@@]21C	inactive	
